Records with an inconclusive call do not appear. Calls of active or inactive are those of the source. The calls were made as follows: active = hit-call score of the fitted dose curve at least 0.9, where 1 is the maximum; inconclusive = response in the unintended direction; inactive = score below 0.9.
Target: Sodium channel protein type 1 subunit alpha (Rattus norvegicus) (UniProt P04774)
Assay: NVS_IC_rNaCh_site2: NovaScreen (NVS) Ion Channel Assay for rat Sodium Channel, Site 2 (NaCh) (AID 2283322);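 also: hit means loss of radioligand binding signal relative to DMSO so AC50 marks displacement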
Method in brief: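 Membranes: rat forebrain. Format: competitive radioligand displacement, filter separation, scintillation readout, 1 h exposure. Primary screen in duplicate at 25 uM; actives retested in concentration series.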

Row | SMILES | outcome | AC50
1 | CC(C)(C)C(=O)C(Oc1ccc(Cl)cc1)n1cncn1 (configuration not stated) | inactive | –
2 | Cn1c(-c2ccccc2)cc(-c2ccccc2)[n+]1C | – | 2.36 µM (active)
3 | CC(C)C1(C)N=C(c2ncccc2C(=O)O)NC1=O (configuration not stated) | inactive | –
4 | CCNC(=O)NC(=O)C(C#N)=NOC | inactive | –

Target: rat Glutamate, AMPA Site (AMPA), Gria1 (gene 50592) (UniProt P19490)
Assay: NVS_LGIC_rAMPA: NovaScreen (NVS) Ligand-Gated Ion Channel Assay for rat Glutamate, AMPA Site (AMPA) (AID 2283324)
Procedure: NVS_LGIC_rAMPA is a biochemical, single-readout assay that uses extracted gene-proteins from Rat forebrain membranes in a tissue-based cell-free assay. Measurements were taken 1 hour after chemical dosing in a 48-well plate.NVS_LGIC_rAMPA is one of one assay component(s) measured or calculated from the NVS_LGIC_rAMPA assay. It is designed to make measurements of radioligand binding, a form of binding reporter, as detected with scintillation counting signals by Filter-based radiodetection technology.Data from the assay component NVS_LGIC_rAMPA was analyzed into 1 assay endpoint. This assay endpoint, NVS_LGIC_rAMPA, was analyzed in the positive analysis fitting direction relative to DMSO as the negative control and baseline of activity. Using a type of binding reporter, loss-of-signal activity can be used to understand changes in the binding as they relate to the gene Gria1. Furthermore, this assay endpoint can be referred to as a primary readout, because the performed assay has only produced 1 assay endpoint. To generalize the intended target to other relatable targets, this assay endpoint is annotated to the ion channel intended target family, where the subfamily is ligand-gated ion channel.
Binding assays used specific radioligands (tritiated, iodinated) with non-radioactive competitive displacement ligands in agonist or antagonist protocols (as indicated) and various reference compounds and inhibitors to titrate specific binding to receptors and transporters. Most enzyme assays (CYPs, kinases, phosphatases, proteases, HDACs) used recombinant protein and specific substrates (fluorescence mostly, some colorimetric and radioactive) and inhibitors, followed by a biochemical separation of substrate and product. All assays for the biochemical HTS were initially run in duplicate at a single concentration (10 uM for CYP450 assays and 25 uM for all others). […]

rat Glutamate, AMPA Site (AMPA), Gria1 (gene 50592), sequence (P19490 whole entry, looked up): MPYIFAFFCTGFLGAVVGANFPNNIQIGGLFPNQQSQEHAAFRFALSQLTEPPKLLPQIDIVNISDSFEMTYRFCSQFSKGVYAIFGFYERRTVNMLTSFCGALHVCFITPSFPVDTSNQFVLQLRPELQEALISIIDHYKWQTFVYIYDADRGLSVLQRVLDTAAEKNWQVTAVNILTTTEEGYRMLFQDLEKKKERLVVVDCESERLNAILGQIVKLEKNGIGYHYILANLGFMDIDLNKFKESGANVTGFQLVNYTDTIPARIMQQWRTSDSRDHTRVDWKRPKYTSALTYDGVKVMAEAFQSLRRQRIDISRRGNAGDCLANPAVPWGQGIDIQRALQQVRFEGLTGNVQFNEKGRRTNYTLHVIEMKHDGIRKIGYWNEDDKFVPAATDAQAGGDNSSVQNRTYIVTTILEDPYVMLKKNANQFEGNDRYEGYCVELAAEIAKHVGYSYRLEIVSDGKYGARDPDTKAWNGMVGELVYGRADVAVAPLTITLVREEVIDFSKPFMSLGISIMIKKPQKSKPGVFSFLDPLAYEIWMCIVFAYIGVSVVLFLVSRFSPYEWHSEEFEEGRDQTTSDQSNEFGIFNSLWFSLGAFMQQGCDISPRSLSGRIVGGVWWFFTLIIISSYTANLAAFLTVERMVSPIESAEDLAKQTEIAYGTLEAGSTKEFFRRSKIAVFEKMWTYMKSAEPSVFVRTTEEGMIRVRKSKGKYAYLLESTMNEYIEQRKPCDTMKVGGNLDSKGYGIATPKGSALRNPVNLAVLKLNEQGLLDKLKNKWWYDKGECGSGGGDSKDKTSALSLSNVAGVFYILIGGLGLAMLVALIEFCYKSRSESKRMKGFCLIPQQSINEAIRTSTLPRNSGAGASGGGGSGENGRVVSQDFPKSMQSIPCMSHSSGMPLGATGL

Row | SMILES | outcome
5 | CN=C=S | inactive
6 | C=C(C)CN(CC)c1c([N+](=O)[O-])cc(C(F)(F)F)cc1[N+](=O)[O-] | inactive
7 | CCNC(=O)NC(=O)C(C#N)=NOC | inactive

Target: rat Thyrotropin Releasing Hormone Receptor (TRH), Trhr (gene 25570) (UniProt Q01717)
Assay: NVS_GPCR_rTRH: NovaScreen (NVS) G Protein-Coupled Receptor Assay for rat Thyrotropin Releasing Hormone Receptor (TRH) (AID 2283329);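 also: hit means lower bound tracer signal versus DMSO baseline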
Method in brief: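 Competitive radioligand binding on rat forebrain membrane preparations, with filtration and scintillation readout after 4 h. Primary testing in duplicate at 25 uM; actives confirmed in concentration-response. DMSO defined baseline.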

rat Thyrotropin Releasing Hormone Receptor (TRH), Trhr (gene 25570), sequence (Q01717 whole entry, looked up): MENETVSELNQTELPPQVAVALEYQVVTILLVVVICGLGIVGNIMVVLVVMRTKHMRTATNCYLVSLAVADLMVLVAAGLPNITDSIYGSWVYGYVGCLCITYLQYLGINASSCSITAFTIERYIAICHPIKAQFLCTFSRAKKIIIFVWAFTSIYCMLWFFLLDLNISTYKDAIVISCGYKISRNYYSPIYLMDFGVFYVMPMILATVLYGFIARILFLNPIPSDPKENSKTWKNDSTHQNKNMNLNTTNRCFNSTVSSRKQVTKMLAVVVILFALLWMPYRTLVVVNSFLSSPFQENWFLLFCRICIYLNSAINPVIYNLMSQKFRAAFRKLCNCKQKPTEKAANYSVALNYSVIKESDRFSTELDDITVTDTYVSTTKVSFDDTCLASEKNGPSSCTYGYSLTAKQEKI

Row | SMILES | outcome
8 | CCOP(=S)(OCC)Oc1nc(Cl)n(C(C)C)n1 | inactive
9 | Cc1cnc(C2=NC(C)(C(C)C)C(=O)N2)c(C(=O)O)c1 (configuration not stated) | inactive
10 | Nc1cnn(-c2ccccc2)c(=O)c1Cl | inactive
11 | Nc1c(Cl)c(Cl)nc(C(=O)O)c1Cl | inactive
12 | CC1(C)CON(Cc2ccccc2Cl)C1=O | inactive
13 | CC(C)C1(C)N=C(c2ncccc2C(=O)O)NC1=O (configuration not stated) | inactive
14 | CCOc1nc(F)cc2nc(S(=O)(=O)Nc3c(Cl)cccc3Cl)nn12 | inactive
15 | CCCCC(O)(Cn1cncn1)c1ccc(Cl)cc1Cl (configuration not stated) | inactive
16 | CCNC(=O)NC(=O)C(C#N)=NOC | inactive

Target: human Peripheral-type Benzodiazepine Receptor (PBR), TSPO (gene 706) (UniProt P30536)
Assay: NVS_MP_hPBR: NovaScreen (NVS) Membrane Protein Assay for human Peripheral-type Benzodiazepine Receptor (PBR) (AID 2283331);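 also: hits reduce radioligand binding relative to DMSO baseline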
Method in brief: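 Scintillation counts of filter-bound radioligand served as read-out after 1 h chemical dosing of human colonic membrane preparations. Activity was scored as signal loss against DMSO; initial duplicates at 25 uM, confirmatory concentration series afterward.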

human Peripheral-type Benzodiazepine Receptor (PBR), TSPO (gene 706), sequence (P30536 whole entry, looked up): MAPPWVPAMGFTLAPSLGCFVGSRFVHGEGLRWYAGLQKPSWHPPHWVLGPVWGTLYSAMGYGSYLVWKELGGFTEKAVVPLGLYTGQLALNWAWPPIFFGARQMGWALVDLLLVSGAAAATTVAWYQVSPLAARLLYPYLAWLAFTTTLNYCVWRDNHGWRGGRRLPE

Row | SMILES | AC50 | outcome
17 | COc1ccc(-c2ccccc2)cc1NNC(=O)OC(C)C | 0.149 µM (active) | –
18 | CCN(CC)c1nc(C)cc(OP(=S)(OC)OC)n1 | 14 µM (active) | –
19 | CCOP(=S)(OCC)Oc1nc(Cl)n(C(C)C)n1 | – | inactive
20 | Cc1c(COC(=O)[C@@H]2[C@H](/C=C(\Cl)C(F)(F)F)C2(C)C)cccc1-c1ccccc1 | – | inactive
21 | COCC(=O)N(c1c(C)cccc1C)C(C)C(=O)OC (configuration not stated) | – | inactive
22 | CC(C)=CC1C(C(=O)OCc2coc(Cc3ccccc3)c2)C1(C)C (configuration not stated) | – | inactive
23 | Cc1nc(N(C)C)nc(OC(=O)N(C)C)c1C | 12.1 µM (active) | –
24 | CC(C)(C)C(=O)C(Oc1ccc(Cl)cc1)n1cncn1 (configuration not stated) | 44 µM (active) | –
25 | CN=C=S | – | inactive
26 | Clc1nc(Cl)nc(Nc2ccccc2Cl)n1 | 14.9 µM (active) | –
27 | COP(=S)(OC)Oc1ccc([N+](=O)[O-])c(C)c1 | 25 µM (active) | –
28 | CC(C)Oc1cccc(NC(=O)c2ccccc2C(F)(F)F)c1 | 0.824 µM (active) | –
29 | CC(C)NC(=O)N1CC(=O)N(c2cc(Cl)cc(Cl)c2)C1=O | 8.8 µM (active) | –
30 | CCCCC(O)(Cn1cncn1)c1ccc(Cl)cc1Cl (configuration not stated) | – | inactive
31 | CCNP(=S)(OC)O/C(C)=C/C(=O)OC(C)C (configuration not stated) | 17.5 µM (active) | –
32 | OC(c1ccc(Cl)cc1)(c1ccc(Cl)cc1)C(Cl)(Cl)Cl | – | inactive
